HT1080-NT tox: kills 2HG-producing HT-1080-NT fibrosarcoma cells | hit rate 1.6% among 360,000 | HT-1080-NT fibrosarcoma viability, CellTiter-Glo ATP luminescence, 48 h | AID 686970 | Potency, µM (titrated, usually from 46.1 µM), without a hit: top-dose activity, negative = less viability, most hits filed as cytotoxic;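 further: NT is the 2HG producing partner of a matched IDH1 knockdown line; potency means the concentration at half of the fitted maximal effect; 0% = DMSO-treated cells and -100% = media-only wells without cells; nearly all actives have a fitted effect of over 55% in size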
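Luminescent CellTiter-Glo readout after 48 hours of compound exposure at 37 degrees C defined viability of HT-1080-NT cells. Activity was normalized to DMSO wells and cell-free media wells; concentration-response curves were fitted and assigned curve classes.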
KB-3-1 tox: KB-3-1 parental cell cytotoxicity. KB-3-1 viability, CellTiter-Glo ATP luminescence, 72 h. Potency, µM (doses to about 46.1 µM), hits mostly cytotoxic. hit rate 1.4% among 400,000; further: potency means the concentration at half of the fitted maximal effect; nearly all actives have a fitted effect of over 60% in size
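Cells are dispensed, compounds pinned in, plates held at 37 °C for 72 h, then CellTiter-Glo is added and luminescence read after 10 minutes. Cell line: parental KB-3-1 in phenol-red-free DMEM, 10% FBS.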
HT1080 IDH1KD tx: HT-1080 IDH1 knockdown cell toxicity (counter line); Potency, µM (highest dose often 46.1 µM), for inactives: at the highest dose activity, negative = toxicity, actives largely listed as cytotoxic; HT-1080 IDH1 knockdown viability, ATP luminescence, 48 h; hit rate 2% among 360,000;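 further: potency means the concentration at half of the fitted maximal effect; 0% = DMSO wells and -100% = cell-free medium wells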
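% activity derives from luminescence (CellTiter-Glo), normalised to DMSO and no-cell wells. HT-1080-IDH1KD cells, 750/well, had 48 h compound exposure at 37 °C.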
KB-V1 MDR tox: KB-V1 MDR subline cytotoxicity. KB-V1 MDR cells viability, CellTiter-Glo, 72 h. Potency, µM (series often up to 46.1 µM), most hits filed as cytotoxic. hit rate 3.4% among 400,000; further: potency means the concentration at half of the fitted maximal effect; nearly all actives have a fitted effect of over 60% in size
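Readout: CellTiter-Glo luminescence, 10 min after addition. Cells: KB-V1 MDR subline, 72 h at 37 degrees C with compound. Analysis: corrected, normalized data fitted to concentration-effect curves.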
IL1B secr inh: inhibitors of inflammasome signaling (IL-1 beta secretion) | activity change, % at 57.5 µM | AID 743279 | hit rate 4.7% among 360,000 | THP-1 LPS/ATP IL-1B secretion, AlphaLISA, 16 h; hits give low values; in the data active means activity change below about -50%; inconclusive means mostly about -30% to -49%
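Secreted IL-1B measured by AlphaLISA bead assay after 16 h compound exposure of THP-1 cells; compounds (final up to 57.5 uM) added 1 h before LPS (250 ng/mL) and ATP (1.25 mM) stimulation; lower signal means less secretion.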
* = called active by the depositor; i = inactive; ? = inconclusive; · = no result shown; ! = a repeat was not active; [ ] = remark or other dose. Only some compounds are listed: those with a hit (about 8.8% of all), similar ones and a draw of the others. Unless noted, the call rests on the fitted dose curve; in most records, active means well fitted curve in the direction sought with a large enough effect; inconclusive means small, poorly fitted or top-dose-only effect, or another doubt; inactive means no such curve, though single readings can be large; an effect the other way counts as inactive or inconclusive. Unless noted, on the % scale 0 is the no-effect control and ±100 the full control effect.

SMILES	HT1080-NT tox	KB-3-1 tox	HT1080 IDH1KD tx	KB-V1 MDR tox	IL1B secr inh
COC(=O)N/N=C\c1cc(Br)ccc1OCc1ccccc1	0%	i	-2%	?	-73*
Cc1ccccc1CNC(=O)c1ccc2nc([C@@H]3O[C@H](CO)[C@H](O)[C@H](O)[C@H]3O)[nH]c2c1	2%	i	15%	i	-2
Cc1cccc(NC(=O)CN2C(=O)C3CC=CCC3C2=O)c1C (configuration not stated)	1%	i	10%	i	-6
CC1=CN2C(=N)/C(=C/c3ccc(Sc4ccc(Cl)cc4)o3)C(=O)N=C2S1	?	i	?	i	-69*
Cc1ccc(C2CC(=O)C=C(Nc3ccc(Cl)cc3)C2)cc1 (configuration not stated)	0%	i	4%	?	17
CCc1cccc2c(C(=O)CN3C(=O)N(C)C4(CCCCC4)C3=O)c[nH]c12	18µM*	?	16µM*	i	60
O=c1c2ccccc2sc2nc(CCl)nn12	6.5µM*	6.5µM*	4.6µM*	?	13
CCN1CCN(C(CC(C)C)c2nnnn2CS(=O)(=O)c2ccc(C)cc2)CC1 (configuration not stated)	-15%	i	1%	i	-73*
CC(C)(C)c1ccc(OCC(=O)N/N=C/c2cc(Br)ccc2OC(=O)c2ccco2)cc1	8%	?	7%	7.3µM*	43
COC(=O)C1CCN(Cc2cn(Cc3ccccc3)nc2-c2cc3ccccc3o2)CC1	-10%	i	-8%	i	-17
CC1(C)C=C2C(=NN(c3ccccc3)C(N)=C2C#N)CO1	-15%	i	-1%	i	2
COc1ccc(NC(=S)N/C(=N/S(=O)(=O)c2ccc(C)cc2)c2ccccc2)cc1	-7%	i	-11%	i	40
COc1cc([N+](=O)[O-])cc(/C=N/NC(=O)C(C)Nc2ccccc2C)c1O (configuration not stated)	-28%	?	?	12µM*	1
O=C(NCc1cccnc1)C(=O)NCC1OCCCN1S(=O)(=O)c1cc(F)ccc1F (configuration not stated)	8%	i	8%	i	14
COc1ccc2[nH]c(C(=O)NCc3ccccc3)c(C)c2c1	-12%	?	-10%	?	-15
COc1cccc(C(=O)Nc2nc(-c3nnn(-c4ccccc4C(F)(F)F)c3C)ns2)c1	·	?	·	i	·
COc1ccc2c(c1)c1c(c(=O)n(CCc3ccccc3)c(=O)n1Cc1ccc(F)cc1)n2C	·	i	·	i	·
COc1ccccc1C(=O)COC(=O)c1cc([N+](=O)[O-])ccc1N1CCOCC1	-4%	i	1%	?	?
COc1cc(N2C(=O)C=CC2=O)c(OC)cc1Cl	18µM*	?	?	?	?
CCOCCCNC(=O)c1ccc(C2SCC(=O)N2Cc2ccccc2)cc1 (configuration not stated)	-3%	i	1%	5.8µM*	19
Cc1cccc(NC(=O)CCSc2nnc(Cc3ccccc3)o2)c1	3%	i	-6%	15µM*	0
COc1ccccc1CN(C)CC(=O)Nc1cccc2ccccc12	-15%	i	-23%	i	-60*
O=C(Nc1ccccc1)C1C2/C=C\CCCCC21 (configuration not stated)	0%	i	1%	i	-50*
Cc1nc(CSc2nc3[nH]ncc3c(=O)n2-c2ccccc2)cs1	-6%	i	-17%	i	9
COc1ccccc1N1CCN(C(=O)c2c(-c3ccccc3Cl)noc2C)CC1	?	21µM*	?	?	-14
SMILES	HT1080-NT tox	KB-3-1 tox	HT1080 IDH1KD tx	KB-V1 MDR tox	IL1B secr inh
COc1ccc2nc(SCC(=O)O)nc(C)c2c1	-1%	i	8%	i	2
CC1CCN(S(=O)(=O)c2ccc3c(c2)c(=O)c(C(=O)NCc2cccs2)cn3C)CC1	-14%	i	1%	i	-1
CCOC(=O)C(C)Sc1nc(=O)n2cc(C)ccc2n1 (configuration not stated)	17%	i	18%	i	-101*
Cc1ccc(NC(=O)NNC(=O)Cn2nc(-c3ccccc3)c(-c3ccccc3)c(C#N)c2=O)cc1	4.6µM*	6.5µM*	5.2µM*	i	74
COC(=O)c1c(C)n(-c2ccc(C)cc2)c2ccc(O)cc12	13µM*	?	20µM*	?	20
Cc1sc2ncnc(Sc3nnnn3-c3ccccc3)c2c1C	10µM*	?	7.1µM*	?	-101*
O=S(=O)(c1ccc(Cl)cc1)N1CCN=C1SCc1cccnc1	-6%	i	-18%	?	0
Clc1cccc(-c2nc(NCc3cccnc3)c3ccccc3n2)c1	?	i	?	15µM*	-58*
CCCCN(CC)CCCNC(=O)c1cc2c(=O)n(CC)c3ccccc3c2s1	18µM*	?	29µM*	i	-77*
CN1CCN(S(=O)(=O)c2ccc3c(c2)oc(=O)n3C)CC1	3%	i	6%	i	12
Cc1cc(S(=O)(=O)N2CCC(NC(=O)C34CC5CC(CC(C5)C3)C4)CC2)ccc1-n1cnnn1	-1%	i	3%	9.2µM*	20
CCN(CC(=O)Nc1cc(S(=O)(=O)N2CCCCC2)ccc1Cl)Cc1ccccc1	0%	?	-23%	?	6
Cc1ccc(NC(=O)c2cn(-c3ccccc3)nc2-c2ccccc2)cc1	·	i	·	?	·
Cc1c(N=C/C=C2\N(C)c3ccccc3C2(C)C)c(=O)n(-c2ccccc2)n1C	0%	i	-28%	i	-5
CCOC(=O)CCN(c1ccccc1)S(=O)(=O)c1ccc2[nH]c(=O)ccc2c1	·	i	·	?	·
CC(C)CCNC(=S)Nc1ccc(Br)cc1	17%	?	-7%	18µM*	-1
Cc1c(Cl)cccc1NC(=O)C1CC2CCC1C2 (configuration not stated)	-1%	i	-2%	i	11
COc1cccc(-n2nnc3c(=O)n(Cc4ccccc4Cl)cnc32)c1	3%	i	19%	18µM*	0
COCCn1c(=NC(=O)C2COc3ccccc3O2)sc2cc(S(N)(=O)=O)ccc21 (configuration not stated)	-1%	i	3%	i	-8
COc1ccc(Nc2nnc(-c3ccc(C)c(S(N)(=O)=O)c3)c3ccccc23)cc1	·	i	·	i	·
COc1cc(/C=C/C2=NNC(=O)CC2)cc(OC)c1OC	8%	0.52µM*	2%	?	-7
O=C(Nc1ccc(F)cc1)c1nn(-c2ccccc2)c(=O)cc1Cl	18µM*	4.6µM*	21µM*	?	-145*
